This note sets out measurements from PubChem BioAssay.

The source made the active and inactive calls.

Test [1] deals with Human papillomavirus type 1a protein E7 (residues 44-93). Put plainly: small molecules binding HPV E7 44-93 – biochemical, small-molecule microarray, residues 44-93, 635 nm fluorescence, primary screen (AID 1108).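 Note: E7 fragment applied at 1 µg/mL in TBST for 1 h at 4 C; score combines spot fluorescence with its signal to noise ratio.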 Conditions: fluorescence 635 nm, higher = more signal.
A short description of test [2]: hepatitis C replication reporter changes, two-sided – Huh7 cells, luciferase reporter, HCV replication inhibitor project, primary screen (AID 1109).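 Note: huh7 hepatoma cells harbouring a luciferase neomycin HCV replicon reporter; luciferase luminescence as measure of HCV replicon replication; test concentration not given here.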 The following applies: Huh7 HCV replicon luciferase reporter, 48 h; higher = more signal. (In a reporter assay the amount or activity of a reporter protein is the signal.)
Test [3] addresses Left-right determination factor 2 (Homo sapiens) (UniProt O00292). The test can be described thus: small molecules binding LEFTY2 protein – biochemical, small-molecule microarray, 635 nm fluorescence scan, primary screen (AID 1110). The following applies: higher = more signal.
The target of test [4] is Calmodulin-1 (Homo sapiens) (UniProt P0DP23). Put plainly: small molecules binding calmodulin-1 with EGTA – biochemical, small-molecule microarray, Cy5-labelled CALM1, profiling panel (AID 1111).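 Note: labelled calmodulin applied in Tris saline Tween buffer holding calcium plus EGTA and DTT.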 The following applies: Cy5-CALM1 binding fluorescence, higher = more signal.
Test [5] has the same target. The test can be described thus: small molecules binding Ca-loaded calmodulin-1 – biochemical, small-molecule microarray, Cy5-labelled CALM1, plus calcium, artefact control for SMM control-protein annotation, profiling panel (AID 1112).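 Note: score merges spot fluorescence with signal to noise from triplicate slides.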 Conditions: Cy5-CALM1 binding fluorescence, higher = more signal.
Test [6] is described as follows: probe aWnt5a binding to arrayed compounds – biochemical, biotinylated probe, 635/667 nm fluorescence, primary screen (AID 1113).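 Note: score merges 667 nm fluorescence intensity with signal-to-noise per printed feature.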 Conditions: small-molecule microarray, higher = more signal.
Test [7] is described as follows: probe aShh binding to arrayed compounds – biochemical, biotinylated probe, 635/667 nm fluorescence, primary screen (AID 1114).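 Note: probe is biotin-labelled aShh protein from a stem cell growth factor screen; measures binding of labelled protein to compounds printed on the slide; score merges feature fluorescence at 667 nm with signal-to-noise.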 The following applies: small-molecule microarray, higher = more signal.
Test [8] in a line: probe aNog binding to arrayed compounds – biochemical, biotinylated probe, 635/667 nm fluorescence, primary screen (AID 1115).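 Note: probe is biotinylated aNog protein used at 0.15 µg/mL for 1 h at 4 C; z-score combines 667 nm fluorescence of each spot with its signal to noise.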 Conditions: small-molecule microarray, higher = more signal.
Test [9] has as its target Torsin-1A-interacting protein 1 (Homo sapiens) (UniProt Q5JTV8). Put plainly: compound microarray binding of lysate hLAP1 – cell lysate, small-molecule microarray, COS7 lysate, 635/667 nm fluorescence, primary screen (AID 1116). Conditions: 635 nm fluorescence, higher = more signal.
In test [10] the target is Alpha-bungarotoxin (Bungarus multicinctus) (UniProt P60615). Put plainly: compounds binding labelled alpha-BTX control protein – biochemical, small-molecule microarray, Alexa647 label, 635/667 nm fluorescence, artefact control for SMM control protein annotation, profiling panel (AID 1117). The following applies: alpha-BTX-A647 binding fluorescence, higher = more signal.
Chain of Alpha-bungarotoxin (Bungarus multicinctus) (P60615 whole entry, looked up): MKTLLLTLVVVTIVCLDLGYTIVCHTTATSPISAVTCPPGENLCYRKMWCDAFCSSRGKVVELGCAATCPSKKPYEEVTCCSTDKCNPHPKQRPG
The target of test [11] is Albumin (Bos taurus) (UniProt P02769). The test can be described thus: compounds binding labelled BSA control protein – biochemical, small-molecule microarray, Alexa647 label, 635/667 nm fluorescence, artefact control for SMM control protein annotation, profiling panel (AID 1118).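 Note: score merges 667 nm emission intensity and signal-to-noise per printed compound spot.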 The following applies: BSA-A647 binding, fluorescence 635 nm, higher = more signal.
Chain of Albumin (Bos taurus) (P02769 whole entry, looked up): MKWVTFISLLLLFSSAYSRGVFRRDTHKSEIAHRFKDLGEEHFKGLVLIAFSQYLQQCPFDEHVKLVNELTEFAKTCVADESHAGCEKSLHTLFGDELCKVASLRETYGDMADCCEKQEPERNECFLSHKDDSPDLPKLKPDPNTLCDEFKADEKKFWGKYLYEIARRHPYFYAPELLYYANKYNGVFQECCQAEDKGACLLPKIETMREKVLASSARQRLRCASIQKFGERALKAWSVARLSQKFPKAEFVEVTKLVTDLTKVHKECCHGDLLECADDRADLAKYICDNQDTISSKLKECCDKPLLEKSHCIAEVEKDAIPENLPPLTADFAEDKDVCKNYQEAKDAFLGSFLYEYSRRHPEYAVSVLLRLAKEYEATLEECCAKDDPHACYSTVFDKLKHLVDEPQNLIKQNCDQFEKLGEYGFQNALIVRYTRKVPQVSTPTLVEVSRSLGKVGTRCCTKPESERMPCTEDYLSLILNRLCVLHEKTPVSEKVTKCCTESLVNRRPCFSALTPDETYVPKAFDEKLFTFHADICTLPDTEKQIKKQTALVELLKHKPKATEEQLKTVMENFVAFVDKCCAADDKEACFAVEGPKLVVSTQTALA
Test [12] is described as follows: probe aXIP binding to arrayed compounds – biochemical, NeuroSMM set, 635/667 nm fluorescence, primary screen (AID 1119).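 Note: probe is the protein aXip251-270 applied at 1 µg/mL to compound-printed slides; binding of probe to printed compounds measured as 667 nm fluorescence plus signal to noise.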 Conditions: small-molecule microarray, higher = more signal, called active from +8 up or from −8 down.
Test [13] can be described thus: probe aNOTCH3 binding on compound microarray – biochemical, small-molecule microarray, 635/667 nm fluorescence, primary screen (AID 1120).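 Note: probe is a biotin-tagged antibody raised against NOTCH3 rather than NOTCH3 protein; score merges spot fluorescence near 667 nm with spot signal to noise.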 Conditions: higher = more signal.
A short description of test [14]: probe aNOTCH2 binding on compound microarray – biochemical, small-molecule microarray, 635/667 nm fluorescence, primary screen (AID 1121).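 Note: score merges feature fluorescence read at 667 nm with its signal to noise.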 The following applies: higher = more signal.
Test [15] deals with Carbonic anhydrase 2 (Homo sapiens) (UniProt P00918). The test can be described thus: compounds binding carbonic anhydrase 2 – biochemical, small-molecule microarray, Alexa647-labelled CAII, profiling panel (AID 1122). Conditions: CAII-A647 binding fluorescence, higher = more signal.
The nature of test [16]: COS7 lysate on small-molecule microarray, probe aHis, 635 nm (AID 1123).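 Note: z-score combines 667nm fluorescence intensity with signal-to-noise per printed compound spot.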 The following applies: COS7 cell lysate, fluorescence, higher = more signal.
The nature of test [17]: probe aLAP1 signal on lysate-treated microarray – cell lysate, small-molecule microarray, COS7 lysate, primary screen (AID 1124).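 Note: lysate comes from COS7 cells expressing LAP1 and is applied at 0.3 µg/mL; score merges spot fluorescence near 667 nm with signal-to-noise over triplicate slides.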 The following applies: probe aLAP1, fluorescence, higher = more signal.
Test [18] concerns Sam68 (KHDRBS1). Put plainly: compounds binding KHDRBS1 protein – biochemical, small-molecule microarray, 635 nm fluorescence, primary screen (AID 1125).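 Note: score merges 667 nm channel intensity with signal to noise over triplicate slides.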 The following applies: higher = more signal.
Test [19] has as its system Chordin-like protein 2 (CHRDL2). The test can be described thus: compounds binding chordin-like 2 – biochemical, small-molecule microarray, 635 nm fluorescence, primary screen (AID 1126).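 Note: printed compound slides probed with Chrdl2 protein at 4 µg/mL for 1 h at 4 C; score merges 667 nm emission intensity with signal to noise over three replicate slides.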 Conditions: fluorescence 635 nm, higher = more signal.
Test [20] has as its target Concanavalin-A (Canavalia ensiformis) (UniProt P02866). Put plainly: compounds binding concanavalin A lectin – biochemical, small-molecule microarray, Alexa647 label, 635 nm, artefact control for SMM control protein annotation, primary screen (AID 1127).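 Note: z combines 667 nm emission intensity with signal-to-noise across three replicate slides.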 Conditions: ConA-A647 binding fluorescence, higher = more signal.

Chain of Left-right determination factor 2 (Homo sapiens) (O00292 whole entry, looked up): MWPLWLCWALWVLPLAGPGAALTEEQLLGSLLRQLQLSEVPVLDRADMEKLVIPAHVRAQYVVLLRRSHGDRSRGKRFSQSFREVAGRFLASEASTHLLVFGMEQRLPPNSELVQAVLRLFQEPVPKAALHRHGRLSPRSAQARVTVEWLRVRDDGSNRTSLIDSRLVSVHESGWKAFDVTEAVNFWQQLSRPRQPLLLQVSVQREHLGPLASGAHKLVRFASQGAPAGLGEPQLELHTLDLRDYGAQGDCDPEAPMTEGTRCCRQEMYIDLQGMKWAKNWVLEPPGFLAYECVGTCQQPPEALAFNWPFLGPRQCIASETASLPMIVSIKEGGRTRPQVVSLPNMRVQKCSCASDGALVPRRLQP
Chain of Torsin-1A-interacting protein 1 (Homo sapiens) (Q5JTV8 whole entry, looked up): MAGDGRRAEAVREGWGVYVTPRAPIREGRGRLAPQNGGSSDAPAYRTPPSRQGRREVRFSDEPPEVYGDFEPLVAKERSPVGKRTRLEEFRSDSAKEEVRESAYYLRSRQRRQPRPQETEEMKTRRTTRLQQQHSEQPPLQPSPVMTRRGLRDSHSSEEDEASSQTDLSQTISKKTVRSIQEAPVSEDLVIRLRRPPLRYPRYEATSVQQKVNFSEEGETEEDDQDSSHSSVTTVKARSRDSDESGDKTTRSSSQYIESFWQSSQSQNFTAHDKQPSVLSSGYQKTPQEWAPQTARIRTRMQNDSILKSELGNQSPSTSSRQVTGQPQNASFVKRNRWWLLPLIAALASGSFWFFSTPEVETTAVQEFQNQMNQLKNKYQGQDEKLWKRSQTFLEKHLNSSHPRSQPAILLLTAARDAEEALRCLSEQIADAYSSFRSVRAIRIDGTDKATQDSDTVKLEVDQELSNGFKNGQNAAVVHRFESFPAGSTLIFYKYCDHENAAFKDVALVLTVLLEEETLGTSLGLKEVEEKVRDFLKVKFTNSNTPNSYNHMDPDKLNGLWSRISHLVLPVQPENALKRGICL
Chain of Concanavalin-A (Canavalia ensiformis) (P02866 whole entry, looked up): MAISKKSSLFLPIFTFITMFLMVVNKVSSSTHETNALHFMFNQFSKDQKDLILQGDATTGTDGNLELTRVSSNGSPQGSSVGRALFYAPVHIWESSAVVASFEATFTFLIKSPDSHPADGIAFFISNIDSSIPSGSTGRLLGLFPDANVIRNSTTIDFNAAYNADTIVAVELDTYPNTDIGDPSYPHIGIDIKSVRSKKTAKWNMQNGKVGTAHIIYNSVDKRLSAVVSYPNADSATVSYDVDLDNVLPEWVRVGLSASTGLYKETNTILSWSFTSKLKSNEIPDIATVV

On to `COc1ccc(C(O)C2C=CC3C(=O)N(C)C(=O)C3N2NC(=O)OC(C)(C)C)c2ccccc12` (stereo not given), for which the composite z-score was 1.5 in test [1]; -0.107 in test [3]; 1.56 in test [4]; 0.47 in test [5]; 0.246 in test [6]; 0.275 in test [7]. For the same molecule, the composite z-score in test [8] stood at 1.8; in test [9] it was 0.163; in [10] it was 1.17; in [11] it was 1.02; in test [13], 0.424; in test [14], 0.0315. The composite z-score in test [15] is 0.745; in [16] it was 2.98; in [17], 0.404; in [18], 1.3; in test [19], -0.345; in test [20] it was 1.11. In [2], this molecule gave a z-score of -1.45. The composite Z-score in [12] was -0.128 (inactive).
On to `O=C1O[C@@H](c2ccccc2)[C@@H](c2ccccc2)N2[C@@H](c3ccccc3OCCO)[C@]3(C(=O)Nc4ccc(C#CC5(O)CCCCCC5)cc43)[C@@H](C(=O)N3CCN(c4ncccn4)CC3)[C@H]12`, for which the composite z-score in test [1] is 1.38; in [3], 0.409; in test [4], 0.586; in test [5] it was 0.671; in test [6], -0.0165; in [7], -0.0234. In addition, the composite z-score in test [8] was 0.118; in test [9], 1.5; in test [10], 0.894; in test [11], 0.287; in test [13], -0.0416; in [14] it was -0.131. Besides, the composite z-score in [15] worked out at 0.398; in test [16], 1.47; in test [17] it was 0.795; in test [18], 1.21; in test [19] it was 0.183; in test [20], 1.02. The molecule also had a z-score in [2] of -2.29. The composite Z-score in test [12] is 0.276 (inactive).
For `CCCCN1CC=CC23O[C@@H]4/C=C\CCCOC(=O)C4[C@H]2C(=O)N(CCCCCO)[C@@H]3C1=O` (stereo not given in full), the composite z-score is -0.766 in test [1]; -0.68 in test [3]; -0.803 in [4]; -1.24 in test [5]; -0.172 in test [6]; -0.221 in test [7]. Also, the composite z-score is -0.357 in test [8]; 0.328 in test [9]; -0.509 in test [10]; -1.09 in [11]; -0.326 in test [13]; -0.192 in test [14]. The composite z-score in test [15] was 0.754; in test [16], -0.494; in test [17], 0.85; in [18], -1.12; in test [19], -0.722; in test [20], -1.22. In [2], this molecule showed a z-score of -0.895. Also, in test [12], the composite Z-score is 0.414 (inactive).
`CC1CC/C=C\[C@H]2OC34C=CCN(Cn5nnc6ccccc65)C(=O)[C@H]3N(CCCCCO)C(=O)[C@@H]4C2C(=O)O1` (stereo not given in full): the composite z-score in test [1] is -1.05; in test [3], -1.54; in [4], -0.881; in test [5], 0.0455; in test [6] it was -0.197; in [7], -0.283. The composite z-score is 0.558 in test [8]; -0.722 in test [9]; -1.3 in test [10]; -1.22 in [11]; -0.236 in test [13]; -0.106 in test [14]. The composite z-score was 0.548 in [15]; 0.737 in test [16]; 0.434 in test [17]; 0.479 in test [18]; -1.75 in test [19]; -0.845 in test [20]. Besides, the z-score in [2] amounted to 0.814. Also, the composite Z-score in test [12] was 0.19 (inactive).
As for `CN1C(=O)C2C=CC(C(O)c3ccc(F)cc3)N(N(c3ccccc3)c3ccccc3)C2C1=O` (stereo not given), the composite z-score in [1] was 1.11; in [3], -0.698; in test [4], 0.49; in test [5] it was -0.235; in test [6] it was -0.0236; in test [7], -0.152. Further, the composite z-score in test [8] is -0.55; in test [9], 0.154; in test [10], 0.633; in test [11], 0.698; in test [13], 0.206; in test [14], 0.0264. Moreover, the composite z-score was 0.506 in test [15]; 2.82 in [16]; 0.0833 in test [17]; -0.0714 in test [18]; -0.69 in [19]; 0.324 in test [20]. Besides, the z-score in test [2] is -0.0952. In addition, the composite Z-score in test [12] was 2.43 (inactive).
